Source: PubChem BioAssay (National Center for Advancing Translational Sciences (NCATS))
In the library only some 9.2% were active in any assay of this set; here they are far more common.
NPC1 promoter act: qHTS Assay for NPC1 Promoter Activators. Huh7 NPC1 promoter luciferase reporter, 24 h. Potency, µM (highest dose often 9.22 µM), without a hit: at the top dose activation, actives largely listed as activators. 320,000 compounds, 2.4% hits; also: % of control where 0% means no effect; nearly all actives have a fitted effect of over 60% in size
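In 1536-well qHTS, Huh7 cells harboring an NPC1 promoter–luciferase construct received compound for 24 h; activation was quantified by luminescence following luciferase reagent addition.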
Rab9 prom act: qHTS Assay for Rab9 Promoter Activators; Huh7 Rab9 promoter-luciferase reporter, luminescence, 24 h; Potency, µM (highest dose often 9.22 µM), for inactives: top-dose activation, negative = inhibition, most hits filed as activators; 320,000 compounds, 2.8% hits; also: % of control where 0% means no effect; nearly all actives have a fitted effect of over 60% in size
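Cell-based reporter: Huh7 stable for Rab9 promoter-driven luciferase, plated in reduced-serum medium with 10% FBS at 1500 cells/well, compound-treated 24 h at 37 °C, luminescence read after 10 min reagent.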
ELG1 repair inh: qHTS screen for small molecules that inhibit ELG1-dependent DNA repair in human embryonic kidney (HEK293T) cells expressing luciferase-tagged ELG1; HEK293T ELG1-luciferase reporter, luminescence, 16 h; DNA damage induced by 5-fluorouridine; Potency, µM (series often up to 46.1 µM), for inactives: at the top dose activity change, negative = inhibition, hits mostly inhibitors; 330,000 compounds, 2.3% hits; AID 504467, 2011; also: % is scaled to controls: 0 for no effect and ±100 for the full control effect; nearly all actives have a fitted effect of over 55% in size
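DMSO vehicle served as the neutral condition. Each well held 2,000 cells given 5-fluorouridine plus compound; after 16 hr at 37 °C/5% CO2, ONE-Glo was added and luciferase measured 30 min later.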
SMN2 splice enh: qHTS Assay for Enhancers of SMN2 Splice Variant Expression. HEK293 SMN2-luciferase splicing reporter, luminescence, 30-36 h. 210,000 compounds, 2.8% hits. Potency, µM (highest dose often 46.1 µM), for inactives: at the top dose activity change, positive = activation, usual class: activators; also: % of control where 0% means no effect; nearly all actives have a fitted effect of over 55% in size
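HEK293 cells carry an SMN2 minigene-luciferase reporter in which exon 7 inclusion puts luciferase in frame. Cells were seeded at 2000 cells/well, attached for 10-12 hours, then exposed to compounds for 30-36 hours at 37C before ONE-Glo luminescence.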
FLuc counter: qHTS profiling assay for firefly luciferase inhibitor/activator using purifed enzyme and Km concentrations of substrates (counterscreen for miR-21 project). Potency, µM (series often up to 57.5 µM), inactives show at the top dose activity change, negative = inhibition, actives largely listed as inhibitors. 360,000 compounds, 6.9% hits. purified FLuc, Km substrates, luminescence inhibition. AID 588342, 2011. Luciferin 4-monooxygenase (Photinus pyralis), P08659;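 also: plate controls were vehicle for no effect and reference inhibitor for full effect; nearly all actives have a fitted effect of over 55% in size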
Target sequence (P08659 whole entry, looked up): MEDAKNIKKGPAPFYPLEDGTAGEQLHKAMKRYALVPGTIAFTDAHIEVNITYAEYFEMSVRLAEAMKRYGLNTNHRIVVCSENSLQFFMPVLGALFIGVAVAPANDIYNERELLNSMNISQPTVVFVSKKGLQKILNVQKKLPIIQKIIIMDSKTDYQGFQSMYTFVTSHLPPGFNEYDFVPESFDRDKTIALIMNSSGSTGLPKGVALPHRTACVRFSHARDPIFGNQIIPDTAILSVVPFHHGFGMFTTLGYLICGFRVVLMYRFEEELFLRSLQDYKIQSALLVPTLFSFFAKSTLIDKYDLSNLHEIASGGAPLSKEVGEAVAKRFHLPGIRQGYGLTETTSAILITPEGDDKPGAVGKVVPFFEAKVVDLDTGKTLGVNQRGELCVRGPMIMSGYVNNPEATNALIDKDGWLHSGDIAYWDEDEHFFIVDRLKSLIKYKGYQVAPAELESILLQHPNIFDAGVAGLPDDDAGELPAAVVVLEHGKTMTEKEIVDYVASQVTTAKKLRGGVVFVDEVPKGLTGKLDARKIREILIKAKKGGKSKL
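Purified P. pyralis luciferase (10nM final) with 10uM D-luciferin and 10uM ATP (Km levels) in 50mM Tris acetate pH 7.5, 10mM Mg acetate, 0.01% Tween-20, 0.05% BSA; qHTS 6-point titration, ~60 µM downward; luminescence read.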
ELG1 genotox: qHTS screen for small molecules that induce genotoxicity in human embryonic kidney (HEK293T) cells expressing luciferase-tagged ELG1; HEK293T ELG1-luciferase reporter, luminescence, 16 h; Potency, µM (series often up to 46 µM), inactives show at the top dose activity change, positive = activation, hits mostly activators; 330,000 compounds, 1.3% hits; AID 504466, 2011; also: % of control where 0% means no effect; nearly all actives have a fitted effect of over 60% in size
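After overnight (16 hr) compound treatment at 37 °C, ELG1-luciferase HEK293T cells were lysed with ONE-Glo; luminescence quantified 30 min later at room temperature.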
Starred values were filed as active, the others as inactive; [ ] = dose if it differs, or a comment. Calls follow the shape of the dose curve; as a rule, active = well fitted curve in the direction sought with a large enough effect; inconclusive = small, poorly fitted or top-dose-only effect, or another doubt; inactive = no such curve, though single readings can be large; an effect the other way counts as inactive or inconclusive. Potency is read from the fitted curve at half-maximal effect.

For CCOc1ccc(-c2cccc(NS(=O)(=O)c3ccc([N+](=O)[O-])cc3)c2)nn1 the results were NPC1 promoter act 3.1%, Rab9 prom act -1.5%, ELG1 repair inh 2.9%, FLuc counter 5.1% and ELG1 genotox -1.2%.
Cc1ccc(C(=O)NCCc2cccc(Cl)c2)cc1[N+](=O)[O-] was read as NPC1 promoter act 22.4%, Rab9 prom act 25.5%, ELG1 repair inh inconclusive, SMN2 splice enh 23.8%, FLuc counter 26.9µM* and ELG1 genotox 13.4%.
For NC(=S)N/N=C1\CC(c2ccc3c(c2)OCCO3)Oc2ccc(F)cc21 (stereo not drawn) the results were NPC1 promoter act -3.1%, Rab9 prom act -1.4%, ELG1 repair inh -14.9%, FLuc counter inconclusive and ELG1 genotox -6.4%.
Screening COc1cc(-c2nnc(SCC(=O)N(Cc3ccccc3)C(C)(C)C)o2)cc(OC)c1OC returned NPC1 promoter act 0.2%, Rab9 prom act 0.9%, ELG1 repair inh 20.6µM*, SMN2 splice enh -31.2%, FLuc counter 4.5% and ELG1 genotox -19.4%.
COC(=O)C1=C(C)N(Cc2ccccc2)C(=NCc2ccc(OC)cc2)N[C@H]1c1ccc(Br)cc1 was read as NPC1 promoter act -0.2%, Rab9 prom act -7.2% and FLuc counter 2.8%.
Cc1ccc(NC(=O)c2cc3c(=O)oc4ccccc4c3s2)nc1 was read as NPC1 promoter act 1.0%, Rab9 prom act 1.3%, ELG1 repair inh -2.1%, SMN2 splice enh 0.3%, FLuc counter -0.8% and ELG1 genotox 7.1%.
`COc1ccc(-c2nc(-c3ccccc3)c(-c3ccc(F)cc3)[nH]2)c(OC)c1C` gave SMN2 splice enh -15.3% and FLuc counter -13.6%.
`CCC(=O)N1CCc2cc(S(=O)(=O)CCC(=O)NCc3cccc(OC)c3)ccc21` gave NPC1 promoter act -2.8%, Rab9 prom act -1.4%, ELG1 repair inh -5.8%, SMN2 splice enh 3.8%, FLuc counter -1.2% and ELG1 genotox 0.8%.
Screening CN(C)/C=C/C(=O)c1ccc2noc(-c3ccccc3)c2c1 returned NPC1 promoter act 12.4%, Rab9 prom act -2.5%, ELG1 repair inh 23.1µM*, FLuc counter inconclusive and ELG1 genotox -8.5%.
Cc1nc2ccc(-c3nc4cc(N)ccc4o3)cc2[nH]1 was read as NPC1 promoter act 0.398µM*, Rab9 prom act 0.398µM*, ELG1 repair inh inconclusive, SMN2 splice enh 2.82µM*, FLuc counter 1.9µM* and ELG1 genotox inconclusive.
`COc1ccc(-c2c(C#Cc3ccsc3)c3cc(-c4ccc(OC)c(F)c4)ccc3n2C)cc1` gave NPC1 promoter act -4.4%, Rab9 prom act -13.3%, ELG1 repair inh 14.2%, FLuc counter -1.6% and ELG1 genotox -0.6%.
Screening O=C(Nc1ccc2c(c1)OCO2)c1cccc2c1C(=O)N(Cc1cccnc1)C2 returned NPC1 promoter act -3.2%, Rab9 prom act 2.2%, ELG1 repair inh inconclusive, SMN2 splice enh -3.5%, FLuc counter 15.1µM* and ELG1 genotox inconclusive.
For Cc1cc(NC(=O)c2ccccc2F)cc(C)c1OCC(=O)N1CCOCC1 the results were NPC1 promoter act -0.7%, Rab9 prom act 12.8%, ELG1 repair inh inconclusive, FLuc counter 9.53µM* and ELG1 genotox 6.7%.
`Cc1ccc(C(=O)NCC(c2ccc3c(c2)OCO3)N2CCN(c3ccc(F)cc3)CC2)cc1` (stereo not drawn) gave FLuc counter -2.9%.
`Cc1cccc(NCc2nc3ccccc3n2CCOc2ccccc2C)c1` gave SMN2 splice enh -41.0% and FLuc counter 1.4%.
`O=C(/C=C\Nc1ccc2c(c1)OCO2)c1ccc2c(c1)OCO2` gave NPC1 promoter act 3.98µM*, Rab9 prom act 0.794µM*, ELG1 repair inh inconclusive, SMN2 splice enh inconclusive, FLuc counter 0.135µM* and ELG1 genotox 2.31µM*.
`Cc1cc(F)ccc1NC(=O)Nc1ccc2c(c1)OCO2` gave NPC1 promoter act 25.2%, Rab9 prom act 29.2%, ELG1 repair inh inconclusive, FLuc counter -4.4% and ELG1 genotox inconclusive.
`CC(=O)c1ccc2noc(-c3cccc(C)c3)c2c1` gave NPC1 promoter act 4.9%, Rab9 prom act 12.5%, ELG1 repair inh 0.0%, SMN2 splice enh -9.0%, FLuc counter inconclusive and ELG1 genotox 1.5%.
For C=C(C)C(=O)N1CC2(CC(c3cccc(NC(=O)CC)c3)=NO2)C[C@H]1C(N)=O (stereo partly drawn) the results were NPC1 promoter act -4.9%, Rab9 prom act -9.9%, ELG1 repair inh 15.0%, FLuc counter -1.2% and ELG1 genotox 2.8%.
`CCOC(=O)c1[nH]c2ccc(OC)cc2c1NC(=O)CN1CCN(c2ccccn2)CC1` gave NPC1 promoter act -2.2%, Rab9 prom act -3.9%, ELG1 repair inh inconclusive, SMN2 splice enh -1.6%, FLuc counter 2.1% and ELG1 genotox -5.9%.
Screening COc1cc(OC)c(C(=O)OCC(=O)Nc2ccccc2Cl)cc1OC returned NPC1 promoter act 3.6%, Rab9 prom act -4.8%, ELG1 repair inh inconclusive, FLuc counter -2.3% and ELG1 genotox 13.3%.
Screening CC(=O)c1ccc(NC(=S)NCCc2cccc(Cl)c2)cc1 returned NPC1 promoter act inconclusive, Rab9 prom act 2.82µM*, ELG1 repair inh inconclusive, SMN2 splice enh 12.6µM*, FLuc counter -22.2% and ELG1 genotox inconclusive.
`COc1ccc([C@]23Cc4cc(C#N)ccc4C(O2)c2c(c4ccc(OC)cc4oc2=O)O3)cc1` gave NPC1 promoter act -6.8%[1.84 µM], Rab9 prom act 1.7%[1.84 µM] and FLuc counter -2.6%[11.5 µM].
For O=C(Nc1cccc(C(=O)O)c1)/C(=C\c1ccccc1)NC(=O)c1cccc2ccccc12 the results were NPC1 promoter act -4.4%, Rab9 prom act -0.1%, ELG1 repair inh 4.6%, FLuc counter 21.3µM* and ELG1 genotox 0.4%.
`Cc1sc(NC(=O)/C=C/c2ccco2)c(C(=O)O)c1C` gave NPC1 promoter act inconclusive, Rab9 prom act inconclusive, ELG1 repair inh inconclusive, FLuc counter 5.36µM* and ELG1 genotox inconclusive.
`CCSC1=C(C#N)C2(CCCCC2)C(C#N)=C(N)N1` gave NPC1 promoter act -4.6%, Rab9 prom act 12.6%, ELG1 repair inh 0.9%, SMN2 splice enh -13.0%, FLuc counter 6.01µM* and ELG1 genotox -1.5%.
